# Data published in ChEMBL document CHEMBL3988442, “University of Dundee, Small-Polar-MMV Screening Library” (2021).
# Screen size: about 48,000 compounds; about 13,000 (27%) showed an effect of 50% or more. The list shows a part of the results.
# Test system: Wolbachia pipientis
# Assay: Anti-Wolbachia Cell-Based Screen
# Assay type: functional
# Parameters: scale not given: in the data most compounds retested in dose-response had high values
# Conditions: 5 µM
row,Structure (SMILES),Percent Effect [%]
1,CN1C[C@@H](C(=O)N2CCOCC2)[C@@]2(CCc3ccccc3C(=O)N2)C1,147.9
2,c1ccc2oc(N3CCn4c(nnc4C4CC4)C3)nc2c1,-3.429
3,CC(C)NC(=O)NC[C@H]1OC[C@@H](NCc2ccccc2O)[C@@H]1O,1.072
4,O=C(CCc1cscn1)N1CCCC(n2ccnc2)C1 (stereo unspecified),-7.112
5,Cc1cccc(CN2CCC(NS(C)(=O)=O)CC2)n1,-9.608
6,O=C(NCc1cnn2cccnc12)C1CC(=O)N(Cc2cccnc2)C1 (stereo unspecified),-5.518
7,Nc1ncc(-c2ccc(Cl)cc2)c(C2CCCNC2)n1 (stereo unspecified),110.4
8,Cn1ccnc1CCNS(=O)(=O)c1ccc(Br)cc1,-0.8619
9,Cc1ccc([C@@H]2CN(C(=O)CCc3ccco3)C[C@H]2N(C)C)cc1,-4.926
10,CC(C)C(=O)Nc1ccc2c(c1)ncn2CC(=O)NCCN(C)C,87.82
11,O=C(CCSc1ccc(F)cc1)N1CCN(c2cnccn2)CC1,-10.65
12,CCn1ncnc1C1CC(=O)NCc2nc3ccccn3c21 (stereo unspecified),-4.231
13,CCc1[nH]c2ccc(CNc3cncc(C(=O)N(C)C)n3)cc2c1C,5.05
14,N#CC1(NC(=O)Cn2nnc(-c3cc4ccccc4o3)n2)CCCC1,6.129
15,COCCN1CC(=O)c2sc(NC(C)C)nc2C1,130.5
16,Cc1cccc(C)c1Oc1ncccc1CNC(=O)C1(C)CCCNC1 (stereo unspecified),9.373
17,CCS(=O)(=O)N1C[C@@H](Oc2ccccn2)[C@H]2OCCC[C@H]21.O=C(O)C(F)(F)F,-45.01
18,COC(=O)N1CCCC(C(=O)NCCc2c[nH]c3cc(C)ccc23)C1 (stereo unspecified),127.8
19,COc1ccc(N(C)C(=O)c2ccc(Cl)c(S(C)(=O)=O)c2)cn1,-5.224
20,CCN(C)Cc1n[nH]c(=O)n1-c1ccc(C)c(C)c1,100.3
21,O=C1OCCN1CCCN1CCCC1c1ccc(O)cc1 (stereo unspecified),-23.79
22,COc1ccc(CN2CCO[C@H]3[C@H](Oc4ccccn4)CC[C@@H]32)cc1.O=C(O)C(F)(F)F.O=C(O)C(F)(F)F,-1.108
23,CC(C)N(C)C(=O)C1CCN(Cc2cc3c(cc2O)CCC3)CC1,3.726

row,Structure (SMILES),Percent Effect [%]
1,COCC1CN(C(=O)c2cccs2)Cc2nccn2C1 (stereo unspecified),-51.2
2,CC(C)(C)C(=O)NS(=O)(=O)c1ccc(C#N)cc1C(F)(F)F,-4.514
3,Cc1nn(C)c(C)c1CC(=O)N1CCC(Nc2cccnn2)CC1,-9.502
4,Cn1cc(Cl)cc1C(=O)N1CCN(Cc2ccsc2)CC1,-5.701
5,O=C(O)C(F)(F)F.O=C([C@@H]1CC[C@@H]2[C@@H](CCN2c2ccncn2)O1)N1CCCCO1,117.6
6,CSc1ncccc1C(=O)NCc1ccc(CS(=O)(=O)NC(C)C)cc1,2.17
7,COC(=O)c1ccc(Cn2nc(C)cc2C)c(F)c1,-8.514
8,COCCn1ccnc1CN(Cc1ccccn1)Cc1sccc1C,-1.6
9,CCc1nc(CN2CCCC(NCc3ncc(C(C)(C)C)o3)C2)no1 (stereo unspecified),9.361
10,COC(=O)CNC(=O)C(C)Oc1ccccc1C(F)(F)F (stereo unspecified),-20.43
11,Cc1cccnc1NC(=O)NCc1ccc(N2CCNC(=O)C2)cc1,-1.064
12,CCn1cc(-c2cncn2CCc2ccc3c(c2)OCCO3)cn1.Cl,128.2
13,CCCc1cc(N2CCC(NCC3(O)CCCCC3)CC2)nc(C)n1,-11.13
14,Cc1ncc(CNCC(C)O)c2cc(C(=O)c3ccc(Br)cc3)oc12.Cl (stereo unspecified),102.9
15,C1CCN(Cc2nnn3c2CN(CC2CC2)CCC3)C1,3.513
16,CCN1CCNC(=O)C12CCN(S(=O)(=O)c1ccc(OC)cc1)CC2,15.65
17,CC(=O)N1CCN(c2ccc(Cl)nn2)C(=O)C1,106.1
18,O=C(Nc1ccccc1OCCc1ccccn1)N1CCOCC(O)C1 (stereo unspecified),83.92
19,CCC1CCCCN1Cc1nc2c(cnn2C)c(=O)[nH]1 (stereo unspecified),107.5
20,CCCN1CCCC2(CCN(Cc3cncn3C3CCCCC3)C2)C1=O (stereo unspecified),-18.59
21,FC(F)(F)C1CCCn2c(CNCc3ccco3)nnc21 (stereo unspecified),4.38
22,CC(NC(=O)c1cccc[n+]1[O-])c1ccc2c(c1)CCC(=O)N2 (stereo unspecified),-1.39
23,Cc1cc2c(N3CCCC(OCc4cccnc4)C3)ncnc2s1 (stereo unspecified),0.4664

row,Structure (SMILES),Percent Effect [%]
1,CN(C)S(=O)(=O)N1C[C@@H]2CC[C@H](C1)N(Cc1ccc3nsnc3c1)C2,4.433
2,Cc1csc2ncc(-c3ccnc(N4CCC[C@@H]4CO)n3)c(=O)n12,56.16
3,N#Cc1ccc(NCc2cccc(OCC3CCCO3)c2)nc1 (stereo unspecified),63.12
4,Cc1cn2c(n1)CCC(NC(=O)c1cncnc1C)C2 (stereo unspecified),122.4
5,COc1cc(CNC(=O)Nc2cc(C(F)(F)F)c[nH]c2=O)ccn1,-10.71
6,O=C(O)C(F)(F)F.O=C(O)C(F)(F)F.c1cn2c(n1)CN(CC1CC1)CC(CN1CCOCC1)C2 (stereo unspecified),13.29
7,Oc1nc(-c2cnccn2)nc2c1CCN(Cc1ccccn1)C2,89.8
8,CCNC(=O)c1cnc(Sc2nccn2C)c(Cl)c1,-8.333
9,CCc1oc(C(=O)N2CCCC(c3nnn[nH]3)C2)cc1C (stereo unspecified),-3.531
10,O=C1[C@H]2CN(c3ncc(F)cn3)C[C@H]2CN1CC1CC1,15.28
11,Cn1nc(CN2CCOCC2)c2c1CN(Cc1ccsc1)C2.O=C(O)C(F)(F)F.O=C(O)C(F)(F)F,1.369
12,O=C(O)[C@@H]1CN(C2CCOCC2)C[C@H]1C1CC1,12.44
13,COc1ccc2c(O)c(NC(=O)NCC3CC3)cnc2c1,-18.39
14,COc1cc(C(=O)NCCc2ccccc2OC)on1,0.865
15,COc1ccccc1OCC(=O)Nc1ncccc1Cl,-0.249
16,CNC(=O)c1ccc(CN(C)c2ccc(C(F)(F)F)cn2)cc1,22.77
17,Fc1cccc(C(NCc2ncc[nH]2)c2ccccc2)c1 (stereo unspecified),-7.792
18,Cc1cc(C2CCC2)nc(N(C)Cc2cc(-c3ccccn3)no2)n1,38.25
19,CCc1nnc(CN2CCC(N3CCN(CC)C3=O)CC2)o1,119.1
20,CCc1ccc(CN2CCN(c3ccc(Cl)nn3)CC2)nc1,-1.382
21,CSc1cccc(CN(C)C(=O)CN2CCN(c3ncccn3)CC2)c1,-6.038
22,CC(=O)Nc1ccc(OCc2noc(C(=O)N3CCCC3)n2)cc1,120.5
23,CCc1nc(C)cn1C(=O)Nc1ccc(F)cc1,113

row,Structure (SMILES),Percent Effect [%]
1,COc1cccc(CNCc2ccnc(N3CCOCC3)c2)c1OC,119.8
2,Cc1cc(CC(=O)N2CCCC2c2nc(C(C)C)no2)on1 (stereo unspecified),-3.815
3,COc1c(C2CCCN2C(=O)c2sc(C)nc2C)c(C)nn1C (stereo unspecified),94.35
4,Nc1ccc(-c2ccc(F)cc2Cl)cn1,-14.84
5,c1csc(N2CCCN(Cc3noc(C4CC4)n3)CC2)n1,107.3
6,CCN1CCCC1CN(CCN(C)C)S(=O)(=O)c1ccccc1C#N (stereo unspecified),-13.86
7,CCCn1cc(C(=O)N(C)Cc2nc(-c3ccccn3)no2)c(C)n1,4.948
8,Cc1cc(C)c(CNC(=O)NCC(O)COc2ccccc2)c(=O)[nH]1 (stereo unspecified),-7.857
9,O=S(=O)(NCCn1cc(C2CCCNC2)nn1)c1ccc(Cl)cc1 (stereo unspecified),7.811
10,CCN(CC)CCN(CC(C)C)c1cc(C(F)(F)F)nc2ncnn12,-0.1585
11,Cc1ccccc1N1CCN(c2cc(N(C)C)ncn2)C(C)C1 (stereo unspecified),2.423
12,O=S1(=O)C[C@@H]2[C@H](C1)N(Cc1ncc[nH]1)CCN2CCCc1ccccc1,97.44
13,Cc1nn(C)c2nc(N3CCCC3c3nccs3)sc12 (stereo unspecified),105.7
14,Cc1occc1C(=O)N1CCn2cnc(COCC3CC3)c2C1,-3.111
15,Cc1cc(C(=O)N2CCC(CCn3cccn3)CC2)c(C)o1,-7.806
16,CCC(=O)N1CCc2[nH]cnc2C12CCN(C(=O)CCS(C)(=O)=O)CC2,-8.696
17,Cn1ncc2c(=O)[nH]c(CN(Cc3ccco3)C3CC3)nc21,87.32
18,CC(C)C1CN(C(=O)c2cc(=O)[nH]c(=O)[nH]2)CCCN1CC1CC1 (stereo unspecified),26.13
19,CCN(CC)Cc1ccc(C(=O)NC2CCc3cc(Cl)ccc32)o1 (stereo unspecified),1.872
20,COCCC(=O)N1CCC2(CCN(Cc3cccc(F)c3)C2)C1 (stereo unspecified),0.08604
21,O=C(NCc1ccccc1Cn1ccnc1)N1CCSCC1,-1.657
22,COc1ccc(NC(=O)c2ccc[nH]2)c(N2CCN(C(C)=O)CC2)n1,6.635
23,CCOc1ccccc1OC1CCN(C(=O)c2nc(=O)[nH][nH]2)CC1,-16.56

row,Structure (SMILES),Percent Effect [%]
1,CC(=O)N1CCO[C@@H]2CN(C(=O)NCc3cccnc3)CC[C@@H]2C1.O=C(O)C(F)(F)F,-5.554
2,CN(Cc1cnn(C)c1)S(=O)(=O)N1CCc2ccccc2C1,11.11
3,O=C(NCC1CC(=O)N(CCc2ccccc2)C1)c1ccon1 (stereo unspecified),4.92
4,Cc1cc(NC(=O)N2CCC[C@@H]2CO)nn1-c1cccc(Cl)c1,-10.34
5,O=C(Cc1cccs1)NCCNc1nccc(C(F)(F)F)n1,-1.179
6,Cc1nnc(CCNC(=O)Nc2ccc(S(C)(=O)=O)cc2)[nH]1,-1.089
7,CCc1nc(C)c([C@H]2CN(C)C[C@@H]2C(=O)Nc2ccc(OC)nc2)[nH]1,6.695
8,CC(=O)NCCNC(=O)c1sc(-c2ccc(Cl)s2)nc1C,-4.935
9,Cn1cc(S(=O)(=O)NC(CO)Cc2c[nH]c3ccccc23)cn1 (stereo unspecified),-17.12
10,CC(NC(=O)c1ccoc1)c1ccc2c(c1)CCC(=O)N2 (stereo unspecified),97.13
11,CCOc1cc(CNCCCn2ccnc2)cc(Cl)c1OC,-2.323
12,Cc1c(F)cccc1S(=O)(=O)N(C)CC(C)O (stereo unspecified),10.31
13,Cn1ccnc1SCCNC(=O)c1cc(S(N)(=O)=O)ccc1F,-8.563
14,O=C(NCCCn1cncn1)c1ccc(-c2ccccc2)[nH]c1=O,-1.732
15,NC(=O)CN1CCCN(C(=O)c2ccn(-c3ccccc3)n2)CC1,-8.836
16,Cc1cc(-c2cnc(NC3CCCC3)nc2-c2ccc(C)o2)on1,122.4
17,CSc1nnc(CNC(=O)Nc2ccccc2F)n1C,133
18,CC(C)c1nnc2n1CCN(C(=O)c1ccc(Cn3cccc3)cc1)C2,-2.793
19,Cc1nnc(NC(=O)CN(C)CC2CCCN2c2cccnn2)s1 (stereo unspecified),-3.874
